Assay results reported in PubChem BioAssay AID651692 (Broad Institute, 2012).
Results with a measured potency or affinity are listed apart. Active and inactive are the calls of the source.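 How the source made its calls: active means fitted half-maximal concentration for loss of cell signal no higher than twice the top valid tested concentration; inconclusive means flat curve at 30 to 70% inhibition, or poor fit; inactive means flat within 30%, signal rise, or potency above limit.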

test: cytotoxicity toward MDA-MB-231 breast cancer cells – cell-based, CellTiter-Glo luminescence, cherry-pick, cytotoxicity control for RAD54 inhibitor project, dose response (AID 651692); conditions: MDA-MB-231 viability, 24 h; series mostly up to 26 µM; activity change, negative = growth inhibition: at the top concentration;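 further: 0% = median of sample compound wells and -100% = staurosporine control wells; more negative values mean stronger loss of viable cell signal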

SMILES | activity change, negative = growth inhibition
CN1CCC(N(C)c2nc(-c3ccccc3)nc3ccccc23)CC1 | -4.35% (inactive)
CCN1CCN(c2ccc(N)c(C)c2)CC1 | 0.217% (inactive)
O=C(NC1CN2CCC1CC2)c1cc(Cl)c([N+](=O)[O-])c2nc[nH]c12 (stereo not drawn) | -4.87% (inactive)
Nc1ccnn1C1CCNCC1 | 2.95% (inactive)
Nc1ccc(CCN2CCCC2)cc1 | 3.15% (inactive)
CCNCCNc1ccc([N+](=O)[O-])c2cccnc12 | -2.9% (inactive)
Cc1ccc(-c2nc(N(C)C3CCN(C)CC3)c3ccccc3n2)cc1 | -10.9% (inactive)
CN1CCN(c2ccc(N)cc2)CC1 | -5.01% (inactive)
Nc1ccc(C2(c3ccc(N)cc3)CN3CCC2CC3)cc1 | 3.5% (inactive)
CN1CCN(c2cc(N3CCNCC3)ccc2[N+](=O)[O-])CC1 | 5.42% (inactive)
COc1ccc2c(c1)[nH]c1c(C)nccc12 | -8.19% (inactive)
CC(Cc1ccccc1)NCC(=O)Nc1cc(N(C)C)nc2ccccc12 (stereo not drawn) | 1.39% (inactive)
Cc1nccc2c1[nH]c1ccccc12 | 0.422% (inactive)
